Screening data from PubChem.
BAZ2B inh: inhibitors of human BAZ2B bromodomain | Q9UIF8 | 360,000 compounds, 4.4% hits | Potency, µM (highest dose often 114 µM), for the others: at the top dose activity change, negative = inhibition, usual class: inhibitors | AlphaScreen BAZ2B-H3K14Ac peptide displacement; also: % is scaled to controls: 0 for no effect and ±100 for the full control effect; nearly all actives have a fitted effect of over 60% in size
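In this displacement format the biotinylated H3(5-23) peptide acetylated at Lys14 serves as ligand at 50 nM, with BAZ2B at 50 nM in PBS pH 7.4 containing 0.01% Tween-20. Donor and acceptor beads are 10 ug/mL final.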
G9a block: blocks human histone lysine methyltransferase G9a. Q96KQ7. G9a H3K9 monomethylation, AlphaScreen, 2 h. Potency, µM (series often up to 102 µM), without a hit: top-dose activity, negative = inhibition, usual class: inhibitors. 350,000 compounds, 8.8% hits. AID 504332; also: % is scaled to controls: 0 for no effect and ±100 for the full control effect; nearly all actives have a fitted effect of over 75% in size
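Chemiluminescent proximity detection of H3K9 monomethylation, read after 10 min bead incubation in the dark. Reaction: 20 nM G9a, 500 nM biotin-H3K9 peptide, 20 uM SAM cofactor, 2 h, room temperature, following 15 min enzyme-compound preincubation.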
L3MBTL1 block: L3MBTL1 (human) inhibition; Q9Y468; AID 485360; AlphaScreen L3MBTL1–H3K9me1 peptide binding; 230,000 compounds, 0.66% hits; Potency, µM (highest dose often 57.1 µM), without a hit: at the top dose activity, negative = inhibition, hits mostly inhibitors; also: % is scaled to controls: 0 for no effect and ±100 for the full control effect; nearly all actives have a fitted effect of over 60% in size
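L3MBTL1 50 nM + b-AHA-H3(1-15)K9me1 75 nM, 30 min RT; compound added, 30 min RT; streptavidin donor/Ni-chelate acceptor beads 10 ug/mL each final, 30 min RT dark; AlphaScreen read.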
HP1b chromo inh: blocks HP1-beta chromodomain binding to methylated histone tails | AID 540317 | AlphaScreen HP1-beta / biotin-H3K9me3 peptide binding | Potency, µM (highest dose often 114 µM), for inactives: at the highest dose activity change, negative = inhibition, most hits filed as inhibitors | P83916 | 390,000 compounds, 0.56% hits; also: nearly all actives have a fitted effect of over 70% in size
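Compound inhibition of the preformed complex between 50 nM HP1-beta and 50 nM biotinylated H3K9me3 peptide was read by AlphaScreen. Buffer was PBS pH 7.4 with 0.01% Tween-20. Incubations ran 30 min at room temperature, with 10 ug/mL donor/acceptor beads.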
Sfp inh: blocks B. subtilis Sfp PPTase activity | Biochemical Sfp PPTase activity, qHTS | Q9F4F7 | Potency, µM, for the others: largest response in the series, negative = inhibition, usual class: inhibitors | 310,000 compounds, 3.5% hits;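 also: the enzyme is Sfp with the accession as filed and its product quenches rhodamine fluorescence; 0% = enzyme reaction without inhibitor and -100% = no enzyme wells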
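Sfp 15 nM + cpd, 15 min RT; start w/ rhodamine-CoA 5 uM, BHQ-2-YbbR 12.5 uM (final); 50 mM Hepes pH 7.6, 10 mM MgCl2, 0.01% NP-40, 0.01% BSA; read 525/598 nm at 0 and 30 min.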
JMJD2A Tudor inh: JMJD2A Tudor domain (human) inhibition; O75164; AlphaScreen JMJD2A-Tudor / H3K4me3 peptide binding; Potency, µM (series often up to 114 µM), without a hit: top-dose activity change, negative = inhibition, hits mostly inhibitors; 390,000 compounds, 4.4% hits; AID 504339; also: % is scaled to controls: 0 for no effect and ±100 for the full control effect; nearly all actives have a fitted effect of over 50% in size
Numbers without * were called inactive; u = inconclusive; x = not tested or not shown; [ ] = dose if it differs, or a comment. In the library only some 12% were active in any assay of this set; here they are far more common. Calls follow the shape of the dose curve; as a rule, active = well fitted curve in the direction sought with a large enough effect; inconclusive = small, poorly fitted or top-dose-only effect, or another doubt; inactive = no such curve, though single readings can be large; an effect the other way counts as inactive or inconclusive. Potency is read from the fitted curve at half-maximal effect.

SMILES	BAZ2B inh	G9a block	L3MBTL1 block	HP1b chromo inh	Sfp inh	JMJD2A Tudor inh
O=C1c2cccc3cccc(c23)C(=O)N1OS(=O)(=O)c1ccc(Br)cc1	1%	-3%	6%	5%	1%	-25%
Fc1ccc(C2c3cccn3CCN2C(=S)Nc2cccc(Br)c2)cc1 (stereo not given)	-33%	71µM*	x	5%	6%	-20%
CCN(CC)S(=O)(=O)c1ccc(N2CCCC2)c(NC(=O)c2ccc(OC)cc2OC)c1	-32%	28µM*	7%	18%	79µM*	-32%
CCc1cc2c(=O)n3c(nc2s1)-c1[nH]c2ccc(OC)cc2c1CC3	8%	u	3%	21%	10%	22µM*
CSc1nsc(SC)c1C(=O)NCCNS(=O)(=O)c1ccc(C)cc1	50µM*	2.8µM*	7%[11.4 µM]	30%	50µM*	-11%
C[C@H](NC(=O)c1ccccc1)C(=O)Nc1nc(-c2ccccn2)cs1	14µM*	-3%	x	36%	-14%	79µM*
CCCCCOC(=O)c1[nH]c2c(c1C)C(=O)CC(c1ccco1)C2 (stereo not given)	56µM*	40µM*	u	u	u	35µM*
COC(=O)c1cccc(N2C(=O)C3CC=CCC3C2=O)c1 (stereo not given)	6%	17%[59 µM]	-4%	29%	20%	1%
CCCOc1ccc(-c2nonc2NC(=O)c2cc(OC)c(OC)c(OC)c2)cc1OCCC	-21%	-3%[59 µM]	x	48%	x	0%
COc1cccc(CN(C)Cc2nc(C3CC3)no2)c1	2%	21%	6%	16%	8%	0%
Clc1cc2cccnc2c2ccccc12	63%	-25%[59 µM]	19%	71%	-23%	28%
O=S(=O)(c1ccccc1)N(F)S(=O)(=O)c1ccccc1	-30%	-9%[2.33 µM]	-7%	51%	x	u
Oc1ccc(N2CCN(c3ccnc4cc(Cl)ccc34)CC2)cc1	u	8.9µM*	x	u	u	56µM*
CC1CCN(CCCNC(=O)c2ccc3c(Cl)c4c(nc3c2)CCCC4)CC1	u	x	x	16%	-3%	-22%
CC(=O)c1ccccc1C(=O)N1CCCC(CNC(=O)c2ccccc2Cl)C1 (stereo not given)	-5%	16%	x	13%	17%	28µM*
COc1ccc(-c2nnc(SCC(=O)NC3CCCc4ccccc43)n2N)cc1 (stereo not given)	-5%	u	-5%	21%	11%	u
COC(=O)C1=C(C)N(CCCCCC(=O)O)C(=O)NC1c1ccccc1 (stereo not given)	x	x	x	47%	-10%	-4%
CCOC(=O)CNC(=O)Cc1ccc(Cl)cc1	0%	x	6%	24%	3%	0%
CCCOC(=O)c1c(NC(=O)CCC(=O)O)sc2c1CCCCC2	-27%	50µM*	x	3%	u	-4%
CSC1=C(C#N)C(c2ccccc2Cl)C2=C(N1)c1ccccc1C2=O (stereo not given)	-31%[57.1 µM]	16µM*	0%	u	-9%	32µM*
CCn1c(SCC(=O)Nc2ccccc2C(=O)OC)nnc1-c1ccoc1C	3%	-2%	-3%	3%	3%	-16%
O=C1CC(Sc2nnnn2C2CCCCC2)C(=O)N1c1ccccc1 (stereo not given)	-3%	10µM*	u	1%	u	-17%
COc1ccc(-n2nc([N+](=O)[O-])c(=NCCc3ccc(C)cc3)n2O)cc1	u	u	x	u	-4%	50µM*
CCOc1ccc(C2CC(=O)N(c3cccc(F)c3)C3=C2C(=O)OC3)cc1 (stereo not given)	-27%	13%[59 µM]	x	31%	x	-18%
CCN(CC)S(=O)(=O)c1cc(NC(=O)C2CSC3(C)CCC(=O)N23)ccc1C (stereo not given)	6%	7%[12.7 µM]	3%	30%	x	-15%
Cc1c(/C=N/Nc2nc3ccccc3[nH]2)c2ccccc2n1C	18µM*	x	x	50µM*	u	32µM*
CN1C(=O)C(=O)/C(=C(/O)c2ccc(Br)cc2)C1c1ccc(F)cc1 (stereo not given)	-8%	71µM*	5%	37%	20%	-4%
Cc1oc(-c2ccc(C(=O)N(C)Cc3ccccc3)cc2)nc1CN1CCc2ccccc21	25µM*	u	x	-22%[57 µM]	x	28µM*
O=C(Nc1ccc(N2CCCCC2)c(Cl)c1)c1ccc(N2CCOCC2)c([N+](=O)[O-])c1	6%	-11%[0.501 µM]	-11%	-31%	6%	u
